From the supplement of paper PMC12669032 come the findings set out here.

The first test concerns Bacteroides uniformis. The test is described as follows: growth AUC relative to DMSO control (median of replicates) (fraction); higher = more growth (less inhibition), active = hit call of the paper. As to conditions: 20 µM; 24 h;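 active = AUC reduced over 20% with Padj below 0.05 in at least 2 of 3 replicates; inactive = otherwise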. Put shortly:
(§1)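 Gut bacterial monocultures were grown anaerobically at 37 °C in mGAM from a starting OD600 of 0.05 with 20 µM compound (1% DMSO), in round-bottom 96-well plates under pierced gas-permeable seals, and OD600 was read hourly for 24 h. With the minimum OD set to 0, area under the growth curve was normalised to the plate median of solvent-only wells, or to row and column medians on the industrial chemical plate. Each value is the median of three biological replicates grown on separate days.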
Take `ClC1C(Cl)C(Cl)C(Cl)C(Cl)C1Cl` (mixture of isomers): the “growth AUC” value was 0.916 (inactive).
With `O=C(O)C1(O)c2ccccc2-c2ccc(Cl)cc21` (configuration not stated), the “growth AUC” value is 0.984 (inactive).
Turning to `CCC(CC)Nc1c([N+](=O)[O-])cc(C)c(C)c1[N+](=O)[O-]`, the “growth AUC” value is 0.954 (inactive).
In the case of `CC(C)(C)c1ccc(CCOc2ncnc3ccccc23)cc1`, the “growth AUC” value is 0.944 (inactive).
`CCC(C)(NC(=O)c1cc(Cl)c(C)c(Cl)c1)C(=O)CCl` (configuration not stated): the “growth AUC” value was 0.861 (inactive).
Consider `COc1ccc(/C(=C/C(=O)N2CCOCC2)c2ccc(Cl)cc2)cc1OC`, for which the “growth AUC” value was 0.954 (inactive).
In the case of `CNC(=O)Oc1cccc2c1OC(C)(C)C2=O`, the “growth AUC” value was 1.05 (inactive).
On the same count and under the same terms, under `c1coc(-c2nc3ccccc3[nH]2)c1` stands 0.968 (inactive); under `COP(=O)(OC)SCn1c(=O)oc2cc(Cl)cnc21`, 1.03 (inactive).
In the case of `COC(=O)Nc1nc2ccccc2[nH]1`, the “growth AUC” value was 0.988 (inactive).
`S=C1NCCN1`: the “growth AUC” value was 1.03 (inactive).
With `O=c1[nH]c(Cl)c(Cl)cc1Cl`, the “growth AUC” value was 0.978 (inactive).
For the compound `Cc1cccc(C)c1N`, the “growth AUC” value is 1.06 (inactive).
`COP(=O)(OC)Oc1ccc([N+](=O)[O-])cc1`: the “growth AUC” value was 1 (inactive).
On to `CCOP(=S)(OCC)Oc1ccc2c(C)c(Cl)c(=O)oc2c1`, for which the “growth AUC” value was 0.95 (inactive).
`Clc1cc(Cl)c(Cl)cc1Cl`: the “growth AUC” value is 1.01 (inactive).
With `CCN(CC)c1c([N+](=O)[O-])cc(C(F)(F)F)c(N)c1[N+](=O)[O-]`, the “growth AUC” value is 0.972 (inactive).
For `C[C@@H](Oc1ccc(Oc2ccc(C(F)(F)F)cn2)cc1)C(=O)O`, the “growth AUC” value was 0.995 (inactive).
Take `CCOP(=S)(Oc1cnc(C(C)(C)C)nc1)OC(C)C` (configuration not stated): the “growth AUC” value was 0.974 (inactive).
Same read-out and setting: under `Oc1ccc(C(c2ccc(O)cc2)(C(F)(F)F)C(F)(F)F)cc1` stands 0.686 (active).

The subject of another test is Bifidobacterium longum subsp. longum. Described as above. The settings on record: 20 µM; 24 h. Put shortly: as §1
For the compound `CCCSC(=O)N(CCC)CCC`, the “growth AUC” value is 1.04 (inactive).
Turning to `CCOP(=S)(OCC)SCCSCC`, the “growth AUC” value is 1.02 (inactive).
Take `Nc1c(Cl)c(Cl)c(Cl)c(Cl)c1Cl`: the “growth AUC” value is 0.949 (inactive).
On to `N#Cc1c(Cl)cccc1Cl`, for which the “growth AUC” value was 0.898 (inactive).
On to `CC(CCl)OP(=O)(OC(C)CCl)OC(C)CCl` (mixture of isomers), for which the “growth AUC” value was 1.05 (inactive).
As to `CNC(=O)/C(=N/OC)c1ccccc1Oc1ccccc1`, the “growth AUC” value was 0.942 (inactive).
As for `Clc1c(Cl)c(Cl)c(Cl)c(Cl)c1Cl`, the “growth AUC” value was 0.981 (inactive).
For `C#CC(C)(C)NC(=O)c1cc(Cl)cc(Cl)c1`, the “growth AUC” value was 0.987 (inactive).
With `CNC(=O)Oc1cc(C)c(SC)c(C)c1`, the “growth AUC” value is 1.34 (inactive).
Take `C[N+](C)(C)CCCl.[Cl-]`: the “growth AUC” value was 0.997 (inactive).
Same read-out and setting: under `CC(C)(C)c1cc([N+](=O)[O-])cc([N+](=O)[O-])c1O` stands 0.964 (inactive); under `CCOP(=S)(OCC)SCSc1ccc(Cl)cc1`, 1.03 (inactive).
As for `O=S(=O)(c1ccc(Cl)cc1)c1cc(Cl)c(Cl)cc1Cl`, the “growth AUC” value was 1.04 (inactive).
Take `CCOCCN(C(=O)CCl)C(=C(C)C)c1ccccc1`: the “growth AUC” value is 1.04 (inactive).
As for `CC(C)(O)C(Cl)(Cl)Cl.CC(C)(O)C(Cl)(Cl)Cl.O`, the “growth AUC” value is 0.917 (inactive).
The same measure, in the same setting: the figure for `Nc1cnn(-c2ccccc2)c(=O)c1Cl` is 0.936 (inactive); for `CC(C)=CC1C(C(=O)OCN2C(=O)C3=C(CCCC3)C2=O)C1(C)C` (configuration not stated) it is 0.741 (inactive); for `O=P(OCCCl)(OCCCl)OCCCl` it is 0.895 (inactive).
For `COCc1c(F)c(F)c(COC(=O)[C@@H]2[C@@H](C=C(Cl)Cl)C2(C)C)c(F)c1F`, the “growth AUC” value was 1.03 (inactive).
For the compound `ClC1C(Cl)C(Cl)C(Cl)C(Cl)C1Cl` (mixture of isomers), the “growth AUC” value was 0.921 (inactive).
As to `O=C(O)C1(O)c2ccccc2-c2ccc(Cl)cc21` (configuration not stated), the “growth AUC” value is 0.936 (inactive).
Regarding `CCC(CC)Nc1c([N+](=O)[O-])cc(C)c(C)c1[N+](=O)[O-]`, the “growth AUC” value is 1 (inactive).
On to `CC(C)(C)c1ccc(CCOc2ncnc3ccccc23)cc1`, for which the “growth AUC” value was 0.996 (inactive).
Regarding `CCC(C)(NC(=O)c1cc(Cl)c(C)c(Cl)c1)C(=O)CCl` (configuration not stated), the “growth AUC” value is 0.953 (inactive).
Same read-out and setting: the figure for `COc1ccc(/C(=C/C(=O)N2CCOCC2)c2ccc(Cl)cc2)cc1OC` is 1.04 (inactive); for `CNC(=O)Oc1cccc2c1OC(C)(C)C2=O` it is 1.02 (inactive).
Turning to `c1coc(-c2nc3ccccc3[nH]2)c1`, the “growth AUC” value was 1.04 (inactive).
